Test results: PubChem BioAssay (EPA / NIEHS)
Calls of active or inactive are those of the source. Rule for the calls: active = hit-call score of the fitted dose curve at least 0.9, where 1 is the maximum; inactive = score below 0.9.

test: APR_HepG2_StressKinase_72hr: Apredica 72-hour HepG2 Assay for Stress Kinase (AID 2282921); settings: HepG2 stress kinase (phospho-c-Jun) imaging, actives raise or lower the signal
Experimental: APR_HepG2_72hr is a cell-based, multiplexed-readout assay that uses HepG2, a human liver cell line, with measurements taken at 72 hours after chemical dosing in a 384-well plate.APR_HepG2_StressKinase_72hr is one of 10 assay component(s) measured or calculated from the APR_HepG2_72hr assay. It is designed to make measurements of enzyme activity, a form of enzyme reporter, as detected with fluorescence intensity signals by HCS Fluorescent Imaging technology.Data from the assay component APR_HepG2_StressKinase_72hr was analyzed into 1 assay endpoint. This assay endpoint, APR_HepG2_StressKinase_72hr, was analyzed with bidirectional fitting relative to DMSO as the negative control and baseline of activity. Using a type of enzyme reporter, measures of protein for gain or loss-of-signal activity can be used to understand the signaling at the pathway-level as they relate to the gene . Furthermore, this assay endpoint can be referred to as a primary readout, because this assay has produced multiple assay endpoints where this one serves a signaling function. To generalize the intended target to other relatable targets, this assay endpoint is annotated to the cell cycle intended target family, where the subfamily is stress response.
Cells were treated with dimethyl sulfoxide (DMSO) as a solvent control at a final concentration of 0.5% v/v or with compounds in DMSO with a resulting final DMSO concentration of 0.5% v/v. Compound treatment was done at concentrations of 0.39, 0.78, 1.56, 3.12, 6.24, 12.5, 25, 50, 100, and 200 uM in duplicate on each plate. Cells were treated with compounds for 1, 24, or 72 hr. Carbonyl […] m-chloro-phenylhydrazone (CCCP) and taxol were used as positive controls for mitochondrial function and cytoskeletal stability, respectively; DMSO served as the negative control for this experiment. Cells were fixed by the direct addition of 50 uL formaldehyde in Hank's Balanced Salt Solution (HBSS) to a final concentration of 3.7%. After incubation in the fixation medium for 30 min at room temperature (293-298 K), cells were rinsed twice with HBSS and treated with cell permeabilization buffer (16 uL of 0.5% Triton X-100) for 10 min at room temperature (293-298 K) before labeling. For mitochondrial membrane potential and mitochondrial measurements, pre-fixed cells were incubated with 50 uL of MitoTracker Red CMXRos (Invitrogen) at a concentration of 250 nM for 30 min before fixation. In the remaining cases, post-fixed cells were labeled by incubation with a multiplexed mixture of primary antibodies in HBSS for 60 min at room temperature (293-298 K) to detect immunoreactivity of c-Jun (1:500), phospho-histone H3 (1:100), phospho-histone H2A.x (1:200), p53 (1:400), alpha-tubulin (1:200) and Hoechst 33342 (2 ug/mL). Cells were labeled for multiplexed imaging on two separate plates: a) Hoechst 33342, MitoTracker Red, phospho-histone H3, and alpha-tubulin, and b) Hoechst 33342, phospho-histone H2A.x, and c-Jun. A final rinse with HBSS (50 uL) was performed before analysis. The primary and secondary antibodies for the proteins were phospho-histone H3 (rabbit anti-phospho-histone H3 and FITC-donkey anti-rabbit IgG), phospho-histone H2A.x (mouse anti-phospho-histone H2A.x and FITC-donkey anti-mouse IgG), c-Jun (rabbit anti-phospho-c-Jun and Cy3-donkey anti-rabbit IgG), p53 (sheep anti-p53 and Cy5-donkey anti-sheep IgG), alpha-tubulin (mouse anti-alpha-tubulin and Cy5-donkey anti-mouse IgG). These antibodies are available as the CellCiphr HepG2 assay kit (Millipore).Digital images of each well were captured using a Cellomics ArrayScan VTI (Thermo Scientific Cellomics) (0.8 NA objective, 0.63x optical coupler, and XF-93 filter set) at 20x magnification. The images were acquired using the autofocus feature of the ArrayScan instrument, which entails the following steps. First, the camera focuses on channel 1 (Hoechst 33342), where nuclei are identified. Second, a Z offset of 1 um is used for capturing mitochondria (MitoTracker Red). […]

| SMILES | outcome | AC50 |
| --- | --- | --- |
| CCc1nn(C2CCCCC2)c2cc(C3(C#N)CCC(C(=O)O)CC3)ccc12 (stereo not given) | inactive |  |
| CN(C)C=O | inactive |  |
| CCCCOCCO | inactive |  |
| CC(C)(C)c1ccc(O)c(C(C)(C)C)c1 |  | 56.6 µM (active) |
| CCCCC(CC)COC(=O)CCCCC(=O)OCc1ccccc1 (stereo not given) | inactive |  |
| CN1CCC[C@H]1c1cccnc1 | inactive |  |
| OC1CCC(C2CCCCC2)CC1 (stereo not given) | inactive |  |
| CC[C@H](C)[C@@H](C(=O)O)n1sc2ccccc2c1=O | inactive |  |
| CC#C[C@]1(O)CC[C@H]2[C@@H]3CCC4=CC(=O)CCC4=C3[C@@H](c3ccc(N(C)C)cc3)C[C@@]21C | inactive |  |
| NC(=O)N1C(=O)C(C(=O)c2cc(Cl)cs2)c2cc(F)c(Cl)cc21 (stereo not given) |  | 67.4 µM (active) |
| CCC(=C(c1ccc(O)cc1)c1ccc(OCCN(C)C)cc1)c1ccccc1 | inactive |  |
| CC(O)CO (stereo not given) | inactive |  |
| OCCC(F)(F)C(F)(F)C(F)(F)C(F)(F)C(F)(F)C(F)(F)F | inactive |  |
| COC(=O)CCCCC(=O)OC | inactive |  |
| Cc1oc(-c2ccccc2)nc1CCOc1ccc(C[C@H](Nc2ccccc2C(=O)c2ccccc2)C(=O)O)cc1 | inactive |  |
| CCCOC(=O)c1ccc(O)cc1 | inactive |  |
| CN1CCN(c2ccccc2/C=C2\SCCN(c3ccc(Cl)c(Cl)c3)C2=O)CC1 |  | 19.4 µM (active) |
| CCCCCCCCCCCCCCCS(=O)(=O)Oc1ccccc1 | inactive |  |
| N#C[C@@H]1CC(F)(F)CN1C(=O)CNC1CC2CCC(C1)N2c1ncccn1 (stereo not given in full) | inactive |  |
| COc1ccc([N+](=O)[O-])cc1N | inactive |  |

| SMILES | outcome | AC50 |
| --- | --- | --- |
| CCOC(=O)CC(O)(CC(=O)OCC)C(=O)OCC | inactive |  |
| CCc1ccc(CCOc2ccc(CC3SC(=O)NC3=O)cc2)nc1 (stereo not given) | inactive |  |
| Cc1cc(C)c(O)c(C)c1 | inactive |  |
| CC(=O)NC1(c2cccc(F)c2)CCN(CC[C@@]2(c3ccc(Cl)c(Cl)c3)CN(c3ccccc3)C(=O)CO2)CC1 |  | 24 µM (active) |
| CC(C)(C)c1cccc(C(C)(C)C)c1O | inactive |  |
| c1ccc2c(c1)Cc1ccccc1-2 | inactive |  |
| CCCCC[C@H](O)CC(=O)CCc1ccc(O)c(OC)c1 | inactive |  |
| O=C(O)c1ccccc1C(c1ccc(O)cc1)c1ccc(O)cc1 | inactive |  |
| O=C(/C=C/c1ccc(O)cc1)CC(=O)/C=C/c1ccc(O)cc1 |  | 27.1 µM (active) |
| O=[N+]([O-])c1ccc(O)cc1 | inactive |  |
| CC(C)CCCCCCOC(=O)CCCCC(=O)OCCCCCCC(C)C | inactive |  |
| CCN(CC)CCNc1ccc(CNC=O)c2sc3ccc(OC)cc3c(=O)c12 | inactive |  |
| Cc1cc(CCN2CCN(c3nsc4ccccc34)CC2)cc2c1NC(=O)CC2(C)C | inactive |  |
| CCCOc1sc(C(=O)N2CCC(c3cc(CN)ccc3F)CC2)c(C)c1Br |  | 32.1 µM (active) |
| COCC(C)OCC(C)O (stereo not given) | inactive |  |
| COCC(C)O (stereo not given) | inactive |  |
| C#C[C@]1(O)CC[C@H]2[C@@H]3CCC4=CC(=O)CC[C@@H]4[C@H]3CC[C@@]21C | inactive |  |
| CCC(C)(C)C1CCC(O)CC1 (stereo not given) | inactive |  |
| CCCCCCCCOC(=O)CCCCCCCCC(=O)OCCCCCCCC | inactive |  |
| CC1=C(/C=C/C(C)=C/C=C/C(C)=C/C(=O)O)C(C)(C)CCC1 | inactive |  |
